Bioassay records as filed in PubChem BioAssay.
RE007 growth inh – qHTS Assay for Inhibitors of the HIV-1 protein Vpr; hit rate 0.21% among 360,000; S. pombe RE007 Vpr strain, BacTiter-Glo ATP luminescence, 24 h; Potency, µM (series often up to 92.2 µM), for inactives: at the top dose activity change, negative = less growth, most hits filed as inhibitors; AID 651644, 2012; active = well fitted falling curve with a large enough effect; inconclusive = small, poorly fitted or top-dose-only effect; inactive = no such curve, though single readings can be large or run the other way; note: nearly all actives have a fitted effect of over 50% in size
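Fission yeast RE007 carrying one integrated HIV-1 vpr copy, seeded at OD 0.01 in PMG+AL medium with 23 nL pinned compound. Grown 24 h at 30 degrees; viability read by BacTiter-Glo luminescence after 5 min.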
FMDV inh – High Throughput Screening for Foot and Mouth Disease Virus Antivirals; hit rate 1.2% among 410,000; FMDV antiviral cell-based qHTS; Potency, µM (series often up to 57.9 µM), inactives show top-dose activity change, negative = inhibition, hits mostly inhibitors; calls by dose curve; tested in HEK293T cells; note: read-out not given here; nearly all actives have a fitted effect of over 45% in size
TbPYK inhibitor – qHTS of Trypanosoma Brucei Inhibitors; pyruvate kinase (Trypanosoma brucei), Q57TT1; TbPYK enzyme, Kinase-Glo Plus ATP luminescence, 45 min; Potency, µM (highest dose often 76.8 µM), for the others: at the top dose activity, negative = inhibition, actives largely listed as inhibitors; hit rate 0.12% among 410,000; AID 624173, 2012; note: nearly all actives have a fitted effect of over 50% in size
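TbPYK + substrate in 50 mM TEA pH 7.2, 100 mM KCl, 10 mM MgCl2, 0.05% BSA, 0.01% Tween-20; cpd pinned; ADP 130 uM final; 45 min RT; Kinase-Glo Plus 10 min; luminescence endpoint.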
Sm TGR block – qHTS Assay for the Inhibitors of Schistosoma Mansoni Peroxiredoxins. Schistosoma mansoni thioredoxin glutathione reductase (TGR), Q962Y6. purified TGR, DTNB reduction, TNB absorbance 405 nm. Potency, µM (titrated, usually from 114 µM), inactives show at the highest dose activity change, negative = inhibition, hits mostly inhibitors. hit rate 3% among 360,000. AID 485364, 2010; note: nearly all actives have a fitted effect of over 60% in size
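First, TGR (20 nM dispensed) and NADPH were mixed with compound. Second, a 15 min room-temperature incubation followed. Third, further NADPH and then DTNB were added to start the reaction. Finally, TNB absorbance was monitored kinetically.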
Active calls of the source: *; ? = inconclusive; . = no result shown; [ ] = dose if it differs, or a comment. An excerpt weighted towards active compounds, which were near 3.7% of everything screened. Unless noted, calls come from the whole dose curve; as a rule, active = well fitted curve in the direction sought with a large enough effect; inconclusive = small, poorly fitted or top-dose-only effect, or another doubt; inactive = no such curve, though single readings can be large; an effect the other way counts as inactive or inconclusive. % is set by controls: 0 for no effect and ±100 for the full control effect; potency is the fitted concentration of half-maximal effect.

SMILES	RE007 growth inh	FMDV inh	TbPYK inhibitor	Sm TGR block
CC(NC(=O)c1cc(F)ccc1F)c1nnc2n1CCN(Cc1ccccc1O)CC2 (configuration not stated)	.	1%	.	.
COc1ccc(-c2nc3cnc(OC)nc3n(C)c2=O)cc1	.	20%	.	.
O=S(=O)(c1ccc(Cl)cc1)c1cc(O)ccc1O	-1%	41%	-11%	11µM*
CCc1cc2ccc(OC)cc2nc1SCC(=O)NNC(=O)c1ccco1	-7%	-11%	-3%	8.9µM*
Cc1ccc(S(=O)(=O)Nc2cc(-c3nn(C)c(=O)c4ccccc34)ccc2N2CCOCC2)cc1	-7%	24%	-9%	56µM*
Cc1cccc(N2CCN(C(=O)CCCSc3nc4ccccc4[nH]3)CC2)c1C	2%	35µM*	-7%	3%
O=C(NCCc1ccccc1)c1ccc(Cl)c(S(=O)(=O)N2CCCC2)c1	6%	-7%	2%	-7%
CC1CCN(C(=O)c2ccc(N3CCOCC3)c([N+](=O)[O-])c2)CC1	-14%	26%	0%	.
COc1ccc(/C=N/NC(=S)Nc2cccc(C(=O)O)c2)cc1OC	6%	16µM*	-3%	-18%
O=C(CC(c1cccs1)N1Cc2ccccc2C1=O)Nc1ccc(Cl)cc1 (configuration not stated)	.	11%	1%	1%
O=c1c2ccccc2n(Cc2c(F)cccc2Cl)c(=O)n1CCc1ccccc1	.	-13%	1%	-1%
CCCN1C(=O)C(=O)N(CC(=O)N2c3ccccc3NC(=O)CC2C)C1=O (configuration not stated)	-4%	0%	-10%	.
O=C(/C=C/c1ccc(F)cc1)NCC1Cc2cccc(-c3ncccn3)c2O1 (configuration not stated)	.	-14%	.	.
CC(=O)OCCCNc1cc(Sc2ccc(Cl)cc2)c2nonc2c1[N+](=O)[O-]	-7%	32µM*	-5%	3.2µM*
O=C(O)c1ccc(/C=N/NC(=O)c2cc3ccccc3cc2O)cc1	-1%	3%	4%	.
COc1ccc(OC)c2sc(N3CCc4ccccc4C3)nc12	10%	27%	0%	-3%
O=C1CN(CC(=O)N2CCOCC2)c2ccccc2O1	.	.	.	20µM*
COc1ccc(-n2ncc3c(N4CCN(Cc5ccccc5)CC4)ncnc32)cc1	-28%	35µM*	0%	14%
Cc1ccc(S(=O)(=O)N(C)C)cc1NC(=S)Nc1ccc2cn[nH]c2c1	9%	-8%	-3%	18µM*
Cc1cccc(NC2=C(Cl)C(=O)OC2OC(=O)c2ccco2)c1 (configuration not stated)	-11%	-19%	2%	14µM*
COc1ccc(N2C(=O)CC(n3c(CCCCO)nc4ccccc43)C2=O)cc1 (configuration not stated)	?	-27%	-8%	8.9µM*
Cc1cccc(N2CCN(c3ncnc4c3cnn4-c3ccc(Cl)cc3)CC2C)c1 (configuration not stated)	.	32µM*	3%	9%
COc1cccc(CN2CCN(Cc3ccc(C)o3)CC2CCO)c1 (configuration not stated)	10%	64%	2%	35µM*
CCN(CC)c1nc(-c2ccccc2)nc2ccccc12	-14%	?	1%	14%
Cc1ccc(-n2ncc(C(=O)Nc3ccc4c(c3)OCO4)c2C2CCN(C(=O)OC(C)(C)C)CC2)c(C)c1	.	16%	-9%	-3%
SMILES	RE007 growth inh	FMDV inh	TbPYK inhibitor	Sm TGR block
c1ccc(-c2csc3ncnc(NCCN4CCOCC4)c23)cc1	-3%	22µM*	2%	3%
Cn1cccc1Cc1nnc(SCC(=O)NCc2ccccc2Cl)n1-c1ccc(F)cc1	-16%	-1%	1%	0%
O=C(CCc1nnc(-c2ccc3c(c2)OCO3)o1)NC(c1ccccn1)C(F)(F)F (configuration not stated)	40%	40%	1%	5%
O=C(O)CCc1ccc(-c2ccc(Cl)cc2)n1CC(=O)Nc1ccccc1	2%	-2%	2%	?
COc1ccc2oc3cc(C)[n+]([O-])c(-c4ccc(Br)cc4)c3c2c1	22%	32µM*	4%	-5%
O=C1OCCC1Sc1nnc(-c2ccccc2)o1 (configuration not stated)	-11%	3%	1%	-2%
Cc1c(C(=O)N2CCCCC2)sc2ncnc(NCCN(C)C)c12	.	10%	.	.
C=CCn1c(O)c(C(CC)=Nc2ccc(N(C)C)cc2)c(=O)[nH]c1=O	8%	?	-15%	32µM*
O=C(O)CCc1ccc(-c2ccccc2)n1CC(=O)Nc1cccc(C(F)(F)F)c1	2%	-17%	-4%	-30%
Cc1cc2cc(C(c3nnnn3C(C)(C)C)N(Cc3ccco3)CC3CCCO3)c(=O)[nH]c2cc1C (configuration not stated)	-5%[3.69 µM]	-3%	.	?
CNC(=S)N/N=C(\C)c1ccccc1	-6%	10%	-8%	5.6µM*
COc1ccc(Oc2nc3c(c(=O)n(C)c(=O)n3C)n2Cc2ccc(Cl)cc2Cl)cc1	.	-30%	-9%	9%
O=C(c1n[nH]c2c1CCCC2)N1CCC(n2c(C3CCCO3)nc3ccccc32)CC1 (configuration not stated)	.	-3%	.	.
c1ccc(CN(Cc2ccco2)C(c2ccncc2)c2nnnn2C2CCCC2)cc1 (configuration not stated)	-16%	.	-20%	22µM*
CCc1ccc(NC(=O)CC2C(=O)N(c3cccc(C)c3)C(=O)N2Cc2ccco2)cc1 (configuration not stated)	.	-7%	3%	45µM*
Cc1cc(C(=O)Nc2ccccc2-c2nc(CNC(=O)C3(C)CCCCC3)c(C)o2)c(C)o1	.	1%	.	.
CCOc1ccc(CCNC(=O)CCc2c(C)nc3c(-c4ccccc4)c(C)nn3c2C)cc1OCC	.	-19%	3%	-9%
Cc1cccc(-n2ncc3c(N4CCCC(C)C4)ncnc32)c1 (configuration not stated)	.	25µM*	-7%	12%
C/C(=C\c1ccc(C)o1)C(=O)c1c(C)cc(C)[nH]c1=O	0%	-8%	-23%	18µM*
Cc1cc(C)c2c(N)c(C(=O)Nc3ncc(C)s3)sc2n1	-22%	5µM*	-10%	-3%
Cc1ccc(C(C(=O)NCc2ccco2)N(Cc2ccco2)C(=O)CNC(=O)c2ccco2)cc1 (configuration not stated)	-4%	3%	-17%	45µM*
COc1cc(CNC(=O)C2CCCC2)cc(OC)c1OC	-10%	8%	7%	3.2µM*
CCCSc1ncc(Cl)c(C(=O)N(Cc2ccccc2)c2ccc(OC)cc2)n1	.	?	-6%	2%
COc1ccc(OCC(=O)O/N=C(\N)c2ccc(OC)cc2)cc1	-16%	-11%	8%	6%
c1cc(N2CCCCC2)nc(N2CCCCC2)n1	-10%	-2%	9%	.
C=CCN(CC=C)Cc1c(O)ccc2c(=O)c(-c3ccccc3)coc12	1%	21%	-16%	13µM*
COc1ccc(CCNc2oc(Cc3cccc4ccccc34)nc2C#N)cc1OC	2%	28µM*	-7%	1%
COc1cc(NS(=O)(=O)c2ccc(NC(=S)NC(=O)/C=C/c3ccco3)cc2)ncn1	6%	39%	-18%	40µM*
Cc1c(C(=O)c2no[n+]([O-])c2C(=O)c2cnn(C)c2C)cnn1C	-20%	40µM*	-9%	?
